Whole data set: some 33,000 sequences, median “E-score (dimensionless, -0.5 to 0.5)” near -0.058, cut for the highest 2% near 0.35. This excerpt belongs to a sample that is enriched for the highest values.
test system: MvaT; test: PBM 8-mer E-score (mean of HK and ME arrays) (E-score (dimensionless, -0.5 to 0.5)); higher = stronger relative binding preference
In short: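 Full-length P. aeruginosa MvaT carrying an N-terminal glutathione S-transferase tag was tested by protein binding microarray following a previously described protocol. Two universal double-stranded 60-mer arrays, ME and HK, were used, each with a constant 25-mer primer region and a variable 35-mer region covering all 8-mers. The rank-based E-score is the mean of the two arrays, parsed with a custom script. Its range runs from -0.5 to 0.5 for each 8-mer.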

| Sequence | PBM 8-mer E-score |
| --- | --- |
| GATATATC | 0.396 |
| AGGGAGAG | -0.161 |
| AACAATCT | 0.0729 |
| GTATGTTA | 0.288 |
| TAAATCAA | 0.341 |
| ATAAATAG | 0.358 |
| TAAGGGCA | 0.0358 |
| GGCGGTTA | -0.177 |
| CAGGGTTC | -0.251 |
| ATTTTAAC | 0.307 |
| AGTATTTG | 0.308 |
| GGGCGCTA | -0.265 |
| ATCTTCCC | -0.117 |
| AATCCACA | 0.139 |
| GCTGCCAA | -0.0483 |
| AGAGATAA | 0.144 |
| CAATACTA | 0.172 |
| AAGTATAC | 0.338 |
| GCAAGTTA | 0.34 |
| ATACATAC | 0.319 |
| AGTCAGCA | -0.0242 |
| AAGATTAT | 0.286 |
| ACTGGATA | 0.12 |
| CATACTAG | 0.203 |
| CGCTGGAA | -0.092 |

| Sequence | PBM 8-mer E-score |
| --- | --- |
| ATAAATCA | 0.295 |
| CTTAATGA | 0.0908 |
| AAATTTAG | 0.238 |
| AAACTTTG | 0.317 |
| ATATCGCA | 0.208 |
| ATGTTAAG | 0.178 |
| CTAGGCCA | -0.211 |
| GCATAATA | 0.339 |
| GAGGAGTA | -0.153 |
| AACTTTAG | 0.211 |
| AATTAACT | 0.354 |
| AATTCGAC | -0.053 |
| ATAATTTG | 0.298 |
| GATTTTAA | 0.248 |
| GATTGAAA | 0.12 |
| ATCTATAA | 0.209 |
| AGACTAGA | 0.16 |
| GTAATAAC | 0.297 |
| ATACATCA | 0.192 |
| ATAAACTG | 0.175 |
| AGTATATA | 0.446 |
| ATTTTATA | 0.366 |
| TATTGTAA | 0.379 |
| CACTAATA | 0.323 |
| ACATACAT | 0.275 |

| Sequence | PBM 8-mer E-score |
| --- | --- |
| CGTTAACA | 0.114 |
| AGATACGG | -0.112 |
| ATAATTAA | 0.456 |
| AACCTGCT | -0.0689 |
| ATGTTTAA | 0.391 |
| GATTATCC | 0.209 |
| AGAATTTC | 0.122 |
| TAACATAA | 0.303 |
| CATTTAAA | 0.386 |
| CATTTAAG | 0.287 |
| AAGTGCGT | -0.0188 |
| CAATATCA | 0.304 |
| AACAACTA | 0.335 |
| TCCTAACA | 0.0526 |
| CATTAATC | 0.341 |
| CTTATTAC | 0.367 |
| GTTATATA | 0.456 |
| ATCTGCTA | 0.109 |
| AAGAGCTT | -0.115 |
| AGTGTGAA | 0.204 |
| AAATAATT | 0.438 |
| ACATATGA | 0.179 |
| AACATATC | 0.286 |
| ATATTAAG | 0.446 |
| ATATGTCG | 0.22 |

| Sequence | PBM 8-mer E-score |
| --- | --- |
| GACGACGA | 0.0375 |
| CCCTAAGG | -0.289 |
| TCATGTAA | 0.119 |
| CGTGGATA | 0.112 |
| ATAATTTC | 0.386 |
| ATGCATGA | -0.142 |
| AAACTTAT | 0.381 |
| AATATGAC | 0.183 |
| AAGGAGTC | -0.047 |
| AACTATAG | 0.236 |
| GTAATTGA | 0.264 |
| GATAATGA | 0.225 |
| AATATACG | 0.331 |
| AGCGTTCC | -0.129 |
| ATCTATAC | 0.138 |
| AATAGTCG | 0.218 |
| ATAATAAT | 0.463 |
| AAATACTA | 0.383 |
| ATTCAACG | 0.0307 |
| TCACCTCA | -0.163 |
| CAATATCG | 0.18 |
| CGATAATA | 0.301 |
| GGTTAATA | 0.276 |
| ACATTTCA | 0.153 |
| AACATTAC | 0.234 |

| Sequence | PBM 8-mer E-score |
| --- | --- |
| AACTAAAA | 0.345 |
| CTAGTTAA | 0.36 |
| AGCGCCTA | -0.16 |
| ATTAATGG | 0.262 |
| CTAATGCA | -0.0396 |
| GATAATGC | 0.151 |
| GGACCAAA | -0.139 |
| AAAAAGGT | -0.0123 |
| AGTAGATA | 0.202 |
| CGTAATTA | 0.31 |
| GAATTATC | 0.147 |
| AAAGAGTC | 0.0357 |
| TACGAGCA | -0.0785 |
| GTGTGGTA | 0.118 |
| ATATGTAC | 0.368 |
| CGGAGAGA | -0.145 |
| AAATTGCT | 0.214 |
| AACCACCG | -0.0371 |
| GACGCAGC | -0.356 |
| AATAGTAG | 0.294 |
| ATATACTC | 0.364 |
| AATCTTGT | 0.0955 |
| CGATATAG | 0.196 |
| GGTCGCGA | -0.238 |
| CAAATAAA | 0.301 |

| Sequence | PBM 8-mer E-score |
| --- | --- |
| AGTATAGA | 0.0904 |
| CGCGTCCC | -0.132 |
| ACATATTA | 0.44 |
| CGAATAAA | 0.254 |
| GGTAATAA | 0.335 |
| CAGGACAC | -0.248 |
| CGATACGC | -0.172 |
| ATAGCAGC | 0.0386 |
| CTAATTAC | 0.322 |
| CTATATTA | 0.454 |
| CTGTGCTA | -0.0139 |
| ACGAACGA | -0.115 |
| GGGATTAA | 0.144 |
| GTATTTAA | 0.368 |
| TAATAAAA | 0.389 |
| ACTATAAG | 0.273 |
| AGATACTA | 0.143 |
| ACTTACAA | 0.307 |
| TCTATTAA | 0.285 |
| CATATTTA | 0.371 |
| GACAAATC | -0.0221 |
| GTGATAAA | 0.211 |
| ATATTAAA | 0.466 |
| GCTAATAA | 0.338 |
| CAATATAC | 0.386 |

| Sequence | PBM 8-mer E-score |
| --- | --- |
| ATAAACTA | 0.356 |
| GTTAAGTA | 0.203 |
| ATTATAGG | 0.304 |
| GTATAAAC | 0.316 |
| AAATATTC | 0.363 |
| GGGTCCAC | -0.22 |
| GTATAGAA | 0.0668 |
| CTACTAAG | -0.00927 |
| AAAATTGT | 0.269 |
| CATAGGGA | -0.132 |
| CCGCGGCG | -0.0831 |
| ATATTTTA | 0.43 |
| CTCATAAG | -0.122 |
| ATAAAAAT | 0.293 |
| CTTTGACC | -0.131 |
| ACGCACTC | -0.0389 |
| TGTATACA | 0.351 |
| AATTTATG | 0.273 |
| GACCGCTA | -0.115 |
| CTATAGAG | -0.125 |
| GTGTGGGA | 0.0582 |
| GCCTCCCC | -0.263 |
| ATAAGTAA | 0.371 |
| AACTTAGT | 0.289 |
| GTAGGGCA | -0.179 |

| Sequence | PBM 8-mer E-score |
| --- | --- |
| ATAGTTTC | 0.275 |
| GATAAGGA | -0.0851 |
| AAAGCGTT | 0.0685 |
| ATTACCGA | 0.0931 |
| ATAATGTC | 0.337 |
| CAGTATAA | 0.267 |
| ATGCGGTA | -0.111 |
| GCGATAGC | -0.262 |
| TCGTGACA | -0.206 |
| ATTAAACA | 0.391 |
| ATTTAAAT | 0.474 |
| ATTAAATC | 0.382 |
| AGTATATG | 0.351 |
| AGAATATA | 0.378 |
| AAATGTAG | 0.0975 |
| AATATTCC | 0.375 |
| CTTAAATC | 0.0452 |
| CTTAATAA | 0.385 |
| GCCCCCGC | -0.248 |
| AGGTATGA | 0.12 |
| CCGAAACA | 0.00391 |
| ACAAATAA | 0.38 |
| ACTACTGG | 0.0326 |
| CTCTATTC | -0.0516 |
| CTATATGA | 0.124 |

| Sequence | PBM 8-mer E-score |
| --- | --- |
| AATATGCA | 0.264 |
| TATTTCCA | 0.312 |
| AACATAAT | 0.371 |
| AACTTTAT | 0.357 |
| TATTAAAA | 0.41 |
| AGCTGGGG | -0.186 |
| AGACTTCC | -0.21 |
| GTATTACA | 0.224 |
| TAGTTATA | 0.402 |
| AATAAATT | 0.436 |
| TCATGACA | -0.0413 |
| AGTGTCTC | -0.00692 |
| AGTATACC | 0.234 |
| AAAAGAGA | 0.103 |
| CCTAACCG | -0.115 |
| CCCGTGCG | -0.273 |
| TATAATGA | 0.373 |
| ATTATATG | 0.416 |
| GAATAAAC | 0.192 |
| CAAAGGTA | -0.113 |
| ATTTAAAA | 0.377 |
| GATATCAA | 0.25 |
| AATTAACG | 0.28 |
